Measured values reported in PubChem BioAssay.

test: basal MM1S mitochondrial membrane potential changes, profiling panel, cell-based, JC-1 fluorescence, 24 h, 100 nL compound (AID 1170); settings: higher = more signal; note: test concentration not given here

| Structure (SMILES) | z-score |
| --- | --- |
| CCOC(=O)C[C@H]1[C@H](OC(=O)Cc2ccc3c(c2)OCO3)[C@@H](NC(=O)c2ccc3ccccc3n2)c2cc(OCCCO)ccc2N1C(=O)c1ccccc1 | -1.07 |
| COc1ccc([Si](C)(C)[C@@H]2[C@@H](CC(=O)N(CCO)Cc3ccccc3)O[C@]3(C(=O)N(Cc4cccc(N5CCCCC5=O)c4)c4ccccc43)[C@H]2C)cc1 | -1.26 |
| C=C[C@@H](OC)[C@H](OC(=O)Nc1ccc(OC)cc1)c1ccc(O)c(F)c1 | -0.0233 |
| CCCCCC1=C2CNC(C)(C(=O)OC)C=C2C(C)C1=O (stereo not given) | -0.362 |
| O=C1NC(=O)C2C1C=CC(C(O)c1ccco1)N2Nc1ccc(Cl)cc1Cl (stereo not given) | -0.218 |
| CCC#CCN(Cc1ccccc1Br)[C@H](/C=C/C1CC1)[C@@H](O)Cc1ccccc1 | -1.39 |
| COc1ccc([Si](C)(C)[C@@H]2[C@@H](CC(=O)N3Cc4ccccc4C[C@H]3CO)O[C@]3(C(=O)N(Cc4ccc(N5C(=O)c6cccc7cccc5c67)cc4)c4ccccc43)[C@H]2C)cc1 | 0.893 |
| [N-]=[N+]=Nc1ccccc1C[C@@]1(C(=O)NCCN2CCOCC2)N=C(c2ccc(OCCCO)cc2)O[C@@H]1c1ccccc1N=[N+]=[N-] | -1.27 |
| CC1=C2[C@@H](CCc3ccccc3)OB(O)C[C@@H]2[C@@H]2C(=O)N(Cc3ccccc3)C(=O)[C@@H]2C1 | 0.821 |
| CC1CC/C=C\[C@H]2OC34C=CCN(Cc5ccccc5)C(=O)[C@H]3N(C(CO)C(C)C)C(=O)[C@@H]4C2C(=O)O1 (stereo not given in full) | -0.0133 |
| COc1cccc(C)c1NC(=O)O[C@H]1[C@H](OC(=O)Nc2ccc3c(c2)OCO3)[C@@H](OC(=O)Nc2ccc3c(c2)OCO3)[C@@H](OC)O[C@@H]1CO | -0.0492 |
| Cc1ccccc1C(O)C1C=CC2C(=O)NC(=O)C2N1Nc1ccccn1 (stereo not given) | 0.365 |
| CCCCC(=C=CC[C@H](O)c1ccc(OCCO)cc1)CCO | -0.952 |
| CC(c1ccccc1)C(O)C1C=CC2C(=O)N(C)C(=O)C2N1Nc1ccccc1 (stereo not given) | -0.527 |
| C=CCC(OC(C)=O)[C@@H]1[C@@H](N(Cc2ccc(-c3cccc(C(F)(F)F)c3)o2)C(=O)Cc2ccc(OC)cc2)c2cc(OCCCO)ccc2N1C(=O)c1ccc(-c2ccccc2)cc1 (stereo not given in full) | 0.504 |
| Cc1ccc(S[C@]2(C(=O)NC(C)C)CC(=O)N(Cc3cc(C(F)(F)F)cc(C(F)(F)F)c3)[C@@H]2c2ccc(CO)cc2)cc1 | -0.129 |
| CCOC(=O)C[C@H]1[C@H](OC(=O)c2cc3ccccc3oc2=O)[C@@H](NC(=O)CC(C)C)c2cc(OCCCO)ccc2N1C(=O)c1ccc2ccccc2n1 | -0.692 |
| COc1ccc(CCNC(=O)[C@@]2(c3ccc([N+](=O)[O-])cc3)CC(=O)N(C3CCCCC3)[C@@H]2c2ccc(CO)cc2)cc1 | 0.954 |

| Structure (SMILES) | z-score |
| --- | --- |
| C[C@@H]1NC(=O)[C@@H](Cc2ccccc2)NC(=O)[C@@]23C(=O)N[C@@H](Cc4ccccc4)C2[C@H](C)[C@@]2(C)O[C@H]2C3/C=C/C/C=C\CNC1=O (stereo not given in full) | 1.09 |
| CCC1=C2CN(Cc3ccccc3)[C@@H](C(=O)Cc3ccccc3)C2C=CCC1 (stereo not given in full) | -0.948 |
| N#Cc1ccc(NN2C(C(O)c3ccc(Br)cc3)C=CC3C(=O)N(c4ccccc4)C(=O)C32)cc1 (stereo not given) | 0.0172 |
| OCCCC1=CC(c2ccc(CN3CCCC3)cc2)N(Cc2cc3c(cc2Br)OCO3)CC1 (stereo not given) | 0.0254 |
| O=C(O)[C@@H]1C[C@@H]2C(=O)N3CCC[C@H]3C(=O)N2[C@@H]1c1ccc(O)cc1 | -1.34 |
| CC(C)[Si]1(C(C)C)OCc2cc(-c3ccc(-c4ccc(Cl)c(Cl)c4)o3)nc(-c3ccccc3)c21 | 0.406 |
| COc1ccc([Si](C)(C)[C@@H]2[C@@H](CCO)O[C@]3(C(=O)N(Cc4ccccc4)c4ccc(N5C(=O)c6cccc7cccc5c67)cc43)[C@H]2C)cc1 | -1.3 |
| C=C[C@H](C)[C@H](OC(=O)Nc1ccc(SC)cc1)c1ccc(OCCO)cc1 | -0.72 |
| CCOC(=O)C[C@H]1[C@H](OC(=O)c2cc3ccccc3oc2=O)[C@@H](NC(=O)c2ccc3ccccc3n2)c2cc(OCCCO)ccc2N1C(=O)Cc1ccc(OC)cc1 | -0.423 |
| O=C(NCCN1CCOCC1)[C@@H]1c2ccccc2C(=O)N(Cc2ccccc2Cl)[C@H]1c1ccc(CO)cc1 | -0.408 |
| COC(=O)[C@@]1(Cc2ccc(F)cc2)[C@H]2c3cc(C(=O)N4CCCC4)n(Cc4ccc(C)c(F)c4F)c3C[C@H]2CN1C(=O)c1ccccc1 | -1.38 |
| CCCCC(CC)C(O)C1C=CC2C(=O)N(c3ccccc3)C(=O)C2N1Nc1ccccc1F (stereo not given) | -0.775 |
| [N-]=[N+]=Nc1ccccc1C[C@]1(C(=O)O)COC(c2ccc(OCCCO)cc2)=N1 | 0.529 |
| CC(=O)NCCCC[C@@H]1NC(=O)[C@@H]2C[C@H](C(=O)NCCCCCN)[C@H](c3cccc(OCCO)c3)N2C1=O | -0.0434 |
| COc1ccc(C#Cc2ccc3c(c2)[C@]2(C(=O)N3)[C@H](c3ccc(OCCO)cc3)N3[C@H](c4ccccc4)[C@H](c4ccccc4)OC(=O)[C@H]3[C@@H]2C(=O)NC[C@H](O)c2ccccc2)cc1 | -1.4 |
| CC(C)NC(=O)[C@@]1(C)c2ccccc2C(=O)N(Cc2ccc(OC(F)(F)F)cc2)[C@H]1c1ccc(CO)cc1 | -1.67 |
| CCCC[C@@H](O)C1=C(COC)C[C@H]2C(=O)N(Cc3ccccc3)C(=O)[C@H]2[C@H]1CO | -1.35 |
